The results in this text go back to PubChem BioAssay (NCI).

Structures are written as SMILES. “And” between values parts separate entries of the source, which are not always exact repeats. Identical values can stand only once. The panel holds about 83,000 compounds, 20% with a hit somewhere; the sample as a whole holds those more often.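 Method: cells in 96-well plates; compound added at one concentration; 48 h incubation; percent growth measured; values under 10 scored active.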 Values without a mark were called inactive. The source made the active and inactive calls.

Assay in all cases: NCI-60 one-dose screen, 48 h (100 = growth as untreated, 0 = no growth, -100 = all killed)
What all share (details): 10 µM unless noted

The test system of assay [1] is NCI-H23 lung.
The subject of assay [2] is NCI-H226 lung.
For assay [3], the system named is NCI-H322M lung.
Assay [4] concerns HOP-62 NSCLC.
For assay [5], the system named is NCI-H460 lung.
In assay [6] the test system is HOP-92 NSCLC.
Assay [7] concerns NCI-H522 lung.
The subject of assay [8] is A549/ATCC NSCLC.
In assay [9] the test system is 786-0 renal.
The subject of assay [10] is COLO 205 colon.
Assay [11] has as its system DU-145 prostate.
In assay [12] the test system is K-562 leukemia.
In assay [13] the test system is MALME-3M melanoma.
The subject of assay [14] is MDA-MB-231 breast.
For assay [15], the system named is RXF 393 renal.
The test system of assay [16] is SF-268 CNS.
The test system of assay [17] is SF-295 CNS.
The test system of assay [18] is SF-539 CNS.
Assay [19] deals with UACC-257 melanoma.
In assay [20] the test system is M14 melanoma.

For `CC(C)c1cccc(C(C)C)c1O`, the growth in assay [1] is 97% and 103%; in assay [2] it was 107% and 103%; in assay [3], 99.6% and 93%; in assay [4], 111% and 110%; in [5], 117% and 101%; in [6], 100%. Moreover, the growth in [7] was 98%; in assay [8], 93.1% and 75.5%; in assay [9], 108%; in assay [10], 116% and 111%; in [11], 109% and 116%; in [12] it was 92.8% and 104%. For the same compound, the growth in assay [13] is 95.7% and 91.8%; in assay [14] it was 114% and 107%; in [15], 109%; in [16], 110% and 97.7%; in [17], 101% and 103%; in [18], 115% and 97.4%. In addition, the growth was 100% in assay [19]; 109% and 111% in assay [20].
Consider `CC12CCC3C4CCC(=O)C=C4CCC3C1CC1CC(=O)OC12` (stereo not given), for which the growth in assay [1] was 96.2%; in assay [2], 93.7%; in assay [3] it was 89.9%; in [4] it was 88%; in assay [5] it was 104%; in [6], 92.7%. For the same compound, the growth in assay [7] is 79%; in assay [8], 84.5%; in assay [9] it was 107%; in assay [10] it was 105%; in assay [11], 112%; in assay [12], 95.5%. Moreover, the growth is 103% in assay [13]; 97.6% in assay [14]; 110% in assay [15]; 98% in assay [16]; 103% in [17]; 101% in assay [18]. Further, the growth in [19] is 80.7%; in assay [20], 104%.
On to `CCOC(=O)c1cncn1C(C)c1ccccc1` (stereo not given), for which the growth was 118% in assay [1]; 105% in [2]; 101% in assay [3]; 97.7% in assay [4]; 118% in assay [5]; 95.8% in assay [6]. The growth was 94.3% in [7]; 103% in assay [8]; 97% in [9]; 109% in [10]; 120% in assay [11]; 96.7% in [12]. In addition, the growth in assay [13] was 109%; in assay [14], 112%; in assay [15], 103%; in assay [16], 113%; in assay [17], 104%; in assay [18], 107%. Further, the growth in assay [19] and in [20] was 103% throughout.
Turning to `C[N+]1(C)CCCC1c1cccnc1` (stereo not given), the growth was 101% in assay [1]; 98.3% in assay [2]; 104% in [3]; 101% in assay [4]; 108% in assay [5]; 88.9% in assay [6]. The growth in assay [7] was 102%; in assay [8], 95.9%; in assay [9] it was 91%; in [10], 109%; in [11], 110%; in [12], 99.3%. The growth in [13] was 92.1%; in assay [14], 109%; in assay [15] it was 102%; in assay [16] it was 108%; in assay [17], 100%; in assay [18], 107%. Further, the growth in assay [19] was 96.9%; in assay [20], 97.5%.
For the compound `CCC(=O)C(CC(C)N1CCCCCC1)(c1ccccc1)c1ccccc1` (stereo not given), the growth in [1] was 91.6%; in assay [2], 92.6%; in assay [3] it was 84.7%; in assay [4], 85.6%; in assay [5], 103%; in assay [6], 65.9%. Further, the growth is 83% in assay [7]; 87.8% in [8]; 87.4% in assay [9]; 93% in [10]; 102% in [11]; 82.6% in assay [12]. The growth in assay [13] is 93.6%; in assay [14], 92.4%; in assay [15], 129%; in assay [16], 104%; in assay [17], 89.7%; in assay [18] it was 98.6%. The growth was 100% in [19] and 98.1% in assay [20].
Turning to `Cc1nnc([S-])o1.[Au+].c1ccc([PH+](c2ccccc2)c2ccccc2)cc1`, the growth in assay [1] was 61.5%; in assay [2] it was 114%; in [3], 88.4%; in assay [4], 121%; in assay [5], 86%; in [6], -9.28% (active). The growth in assay [7] was -81.1% (active); in assay [8], 76.4%; in [9] it was 38.8%; in [10], 55.4%; in [11], 62.4%; in assay [12], 12.8%. Also, the growth was 48.1% in assay [13]; 61.4% in [14]; -53.8% (active) in assay [15]; 43.4% in assay [16]; 92.1% in assay [17]; 67.8% in [18]. For the same compound, the growth in assay [19] is 27.9%; in assay [20] it was 31.8%.
Regarding `CCCCCCCCCCCCCCCCCCn1cc[n+](C)c1`, the growth in [1] is -48.9% (active) and -44.3% (active); in assay [2], -54% (active) and -61.7% (active); in assay [3], 5.3% (active) and 6.16% (active); in [4] it was -58.6% (active) and -74.1% (active); in assay [5], -62.9% (active) and -51.3% (active); in [6], -51.3% (active) and -66.2% (active). For the same compound, the growth is -74.9% (active) and -74.3% (active) in assay [7]; -15.2% (active) and -47.2% (active) in assay [8]; -74.9% (active) and -81.7% (active) in [9]; 1.82% (active) and -47.3% (active) in assay [10]; -54% (active) and -62.3% (active) in assay [11]; 28.3% and 17.9% in assay [12]. The growth in [13] was -33.7% (active) and -30.7% (active); in assay [14], -66.2% (active) and -80.2% (active); in assay [15], -28.3% (active) and -62.1% (active); in assay [16], -45.4% (active) and -45.3% (active); in [17], -10.4% (active) and -21.5% (active); in [18], -85.2% (active) and -82.9% (active). Also, the growth is -38% (active) and -47.9% (active) in [19]; -62.4% (active) and -49.9% (active) in [20].
